# Assay results taken from PubChem BioAssay.
# The source made the active and inactive calls. Cut-off read from the data, not from the text of the source, unless noted: active = inhibition above about 80%; inactive = the rest.
# Legend:
# [1] = sensitizers of A549 cells to miR-34 induction, primary screen, imaging, A549 dox-inducible miR-34, nuclei and caspase counts (AID 1347080;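 active = compounds whose cell count with miR-34 switched on is under 0.7 times the count with it off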); conditions: A549 miR-34 inducible, Hoechst nuclei count, 48 h
# [2] = survival rescue of mitochondrial mutant cells in low glucose, primary screen, MELAS cybrids, Rieske KO mouse fibroblasts, CellTiter-Glo (AID 1508586;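 active = mean z-score across replicates of 1.96 or higher in either the MELAS or the Rieske mutant cell line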;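 note: z relative to plate mean and SD of compound and empty wells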)
# [3] = LFS_MB_P medulloblastoma growth inhibition, cell-based, chromothripsis tumors, cisplatin or BGB combos (AID 1671449); conditions: LFS_MB_P medulloblastoma cells;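 note: cells exposed for 96 hours; 0% = vehicle DMSO and 100% = killing by high DMSO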
# [4] = HDN33 neuroblastoma growth inhibition, cell-based, chromothripsis tumors, cisplatin or BGB combos (AID 1671450); conditions: HDN33 neuroblastoma cells, stronger effect = higher value;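 note: cells exposed to compound for four days; 0% = vehicle DMSO and 100% = cell killing by high DMSO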
# [5] = ICB984 medulloblastoma cell growth inhibition, synergistic combos for chromothripsis tumors, cisplatin or BGB combos (AID 1671451; call rule not given here;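 note: cells exposed for 96 hours before readout; 0% = vehicle DMSO and 100% = killing by high DMSO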); conditions: ICB984 medulloblastoma cells, drug combinations, stronger effect = higher value
# [6] = LFS_MB_1R medulloblastoma cell growth inhibition, synergistic combos for chromothripsis tumors, cisplatin or BGB combos (AID 1671452); conditions: LFS_MB_1R medulloblastoma cells, stronger effect = higher value;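 note: cells exposed for 96 hours before readout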
# [7] = HTB85 osteosarcoma cell growth inhibition, synergistic combos for chromothripsis tumors, BGB or cisplatin IC20 combos (AID 1671453); conditions: HTB85 osteosarcoma cells, drug combinations, stronger effect = higher value;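 note: cells exposed for 96 hours before readout; 0% = vehicle DMSO and 100% = high DMSO killing control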
# [8] = CRL2098 osteosarcoma cell growth inhibition, synergistic combos for chromothripsis tumors, BGB or cisplatin IC20 combos (AID 1671454); conditions: CRL2098 osteosarcoma cells, drug combinations, stronger effect = higher value;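 note: cells exposed for 96 h before readout; 0% = vehicle DMSO and 100% = killing by high DMSO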
# [9] = HD-MB03 medulloblastoma cell growth inhibition, synergistic combos for chromothripsis tumors, BGB or cisplatin IC20 combos (AID 1671455; in the data active = inhibition above about 83%;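 note: 0% = vehicle DMSO and 100% = high DMSO as cytotoxic control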); conditions: HD-MB03 medulloblastoma cells, stronger effect = higher value
# [10] = UWB1.289 ovarian carcinoma cell growth inhibition, synergistic combos for chromothripsis tumors, BGB or cisplatin combos (AID 1671456); conditions: UWB1.289 ovarian carcinoma cells, stronger effect = higher value;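 note: cells exposed to compound for four days; 0% = vehicle DMSO and 100% = killing by high DMSO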
# [11] = LFS_MB_2R medulloblastoma cell growth inhibition, synergistic combos for chromothripsis tumors, cisplatin combos (AID 1671457); conditions: LFS_MB_2R medulloblastoma cells, stronger effect = higher value;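 note: cells exposed to compound for four days before readout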
# [12] = MDA-MB-436 breast carcinoma cell growth inhibition, synergistic combos for chromothripsis tumors, BGB or cisplatin combos (AID 1671458; call rule not given here;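 note: cells exposed for 96 hours; 0% = vehicle DMSO and 100% = killing by high DMSO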); conditions: MDA-MB-436 breast carcinoma growth inhibition, drug combinations, stronger effect = higher value
# [13] = UWB1.289_BRCA1 ovarian cancer growth, cell-based, BGB or cisplatin combinations (AID 1671459); conditions: UWB1.289 BRCA1 ovarian carcinoma, drug combinations, stronger effect = higher value
# [14] = human astrocyte viability loss, single and combined drugs, cytotoxicity control for chromothriptic childhood tumor combination screen, cell-based, BGB or cisplatin IC20 combos (AID 1671460); conditions: Human astrocytes, drug combinations, stronger effect = higher value;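 note: cells exposed to compounds for 96 hours before viability readout; 0% = vehicle and 100% = killing control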
# [15] = growth inhibition of BT084 medulloblastoma cells, cell-based, ICGC_MB145, cisplatin and BGB IC40 combos (AID 1671461); conditions: drug combinations, stronger effect = higher value;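 note: cells exposed to drugs for 96 hours; 0% = vehicle DMSO and 100% = high DMSO full killing control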
# [16] = growth inhibition of RCMB18 medulloblastoma cells, cell-based, cisplatin and BGB IC40 combos (AID 1671462); conditions: stronger effect = higher value;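 note: cells exposed to compound for four days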
# [17] = growth inhibition of CRL1545 osteosarcoma cells, cell-based, cisplatin and BGB IC20 combos (AID 1671464); conditions: stronger effect = higher value;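 note: cells exposed to compound for 96 hours before readout; 0% = vehicle DMSO and 100% = high DMSO killing control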
# [18] = stronger effect = lower value, cell number ratio, induced over uninduced
# [19] = measured here: relative caspase fold change +Dox/-Dox
# [20] = measured here: total cells with miR-34 induction, stronger effect = lower value
# [21] = measured here: total cells without miR-34 induction
# [22] = MELAS cybrid survival, CellTiter-Glo 48 h, stronger effect = higher value
# [23] = Rieske KO mouse fibroblast survival, CellTiter-Glo 72 h
# [24] = at 0.5 µM, stronger effect = higher value
# [25] = measured here: combination with BGB IC20, at 0.005 µM
# [26] = measured here: combination with BGB IC40, at 0.005 µM
# [27] = measured here: combination with BGB IC40, at 0.05 µM
# [28] = measured here: combination with cisplatin, at 0.5 µM, stronger effect = higher value
# [29] = measured here: combination with cisplatin, at 5 µM, stronger effect = higher value
# [30] = measured here: with BGB IC20 combination, at 0.5 µM
# [31] = measured here: with cisplatin IC20 combination, at 0.5 µM
# [32] = measured here: 5 uM single agent, at 5 µM
# [33] = measured here: combination with cisplatin, at 0.5 µM
# [34] = measured here: combination with cisplatin, at 5 µM
# [35] = measured here: with BGB IC20, at 0.5 µM
# [36] = measured here: with BGB IC20, at 5 µM
# [37] = measured here: with cisplatin IC20, at 0.5 µM
# [38] = measured here: with cisplatin IC20, at 5 µM
# [39] = measured here: combination with BGB at IC20, at 0.5 µM
# [40] = measured here: combination with cisplatin at IC20, at 0.5 µM
# [41] = measured here: combo with BGB at IC20, at 0.5 µM
# [42] = measured here: combo with cisplatin at IC20, at 0.5 µM
# [43] = measured here: inhibition with BGB combination, at 0.05 µM
# [44] = measured here: inhibition with cisplatin combination, at 0.05 µM
# [45] = measured here: BGB combination, at 0.5 µM
# [46] = measured here: BGB combination, at 5 µM
# [47] = measured here: cisplatin combination, at 0.5 µM
# [48] = measured here: cisplatin combination, at 5 µM
# [49] = BGB combination, concentration series, at 5 µM
# [50] = cisplatin combination, concentration series, at 5 µM
# [51] = measured here: combo with BGB IC20, at 0.5 µM
# [52] = measured here: combo with cisplatin IC20, at 0.5 µM
# [53] = cisplatin combination, at 0.5 µM
# [54] = measured here: BGB IC40 combination 0.05 uM, at 0.05 µM
# [55] = measured here: BGB IC40 combination, at 0.05 µM
smiles,measurement,setting,value
CC(C)(C#N)c1ccc(N2C(=O)OCc3cnc4ccc(-c5cnc6ccccc6c5)cc4c32)cc1,fold change,[1]; [18],0.956 (inactive)
same,fold change,[1]; [19],0.673
same,cell count,[1]; [20],2510
same,cell count,[1]; [21],2620
same,z-score,[2]; [22],3.99 (active)
same,z-score,[2]; [23],2.98
same,inhibition,[3]; [24],-21.4% (inactive)
same,inhibition,[3]; [25],-11.2%
same,inhibition,[3]; [26],-17%
same,inhibition,[3]; [27],-37.9%
same,inhibition,[3]; [28],-37.5%
same,inhibition,[3]; [29],-27.3%
same,inhibition,"[4]; BGB combo, at 5 µM",20.7%
same,inhibition,[4]; at 0.5 µM,3.13% (inactive)
same,inhibition,"[4]; cisplatin combo, at 5 µM",12.1%
same,inhibition,[4]; [30],34.2%
same,inhibition,[4]; [31],-10.9%
same,inhibition,"[4]; single agent, at 5 µM",52.2%
same,inhibition,"[5]; BGB IC20 combo, at 0.005 µM",-18.4%
same,inhibition,"[5]; BGB IC40 combo, at 0.005 µM",-8.9%
same,inhibition,"[5]; BGB IC40 combo, at 0.05 µM",30.5%
same,inhibition,[5]; at 0.5 µM,-29.7% (inactive)
same,inhibition,"[5]; cisplatin combo, at 0.05 µM",28.5%
same,inhibition,"[5]; cisplatin combo, at 0.5 µM",-15.5%
same,inhibition,"[5]; cisplatin combo, at 5 µM",-36.2%
same,inhibition,[5]; [32],-21.9%
same,inhibition,[6]; at 0.5 µM,-13.4% (inactive)
same,inhibition,[6]; [27],-7.9%
same,inhibition,[6]; [33],-39.8%
same,inhibition,[6]; [34],24%
same,inhibition,[7]; at 0.5 µM,3.37% (inactive)
same,inhibition,[7]; [35],2.55%
same,inhibition,[7]; [36],14.5%
same,inhibition,[7]; [37],-23.6%
same,inhibition,[7]; [38],28.2%
same,inhibition,"[7]; single agent, at 5 µM",-10.2%
same,inhibition,[8]; at 0.5 µM,-42.5% (inactive)
same,inhibition,[8]; [39],-42.2%
same,inhibition,[8]; [40],-56.5%
same,inhibition,[9]; at 0.5 µM,-11.6% (inactive)
same,inhibition,[9]; [41],-14.5%
same,inhibition,[9]; [42],-8.16%
same,inhibition,[10]; at 0.5 µM,5.6% (inactive)
same,inhibition,[10]; [43],-17%
same,inhibition,[10]; [44],-6.61%
same,inhibition,[11]; at 0.5 µM,-11.6% (inactive)
same,inhibition,[11]; [33],-16.8%
same,inhibition,[11]; [34],-39.1%
same,inhibition,[12]; at 0.5 µM,-25% (inactive)
same,inhibition,[12]; [45],-28.5%
same,inhibition,[12]; [46],-0.266%
same,inhibition,[12]; [47],-29.7%
same,inhibition,[12]; [48],-3.36%
same,inhibition,[13]; [49],53.9%
same,inhibition,[13]; at 0.5 µM,6.07% (inactive)
same,inhibition,[13]; [50],99.8%
same,inhibition,[14]; at 0.5 µM,-4.16% (inactive)
same,inhibition,[14]; [51],-12.4%
same,inhibition,[14]; [52],-5.44%
same,inhibition,[15]; at 0.5 µM,-28.9% (inactive)
same,inhibition,[15]; [53],-2.27%
same,inhibition,"[15]; cisplatin combination, at 5 µM",60.4%
same,inhibition,[15]; [54],-35.6%
same,inhibition,"[15]; single agent, at 5 µM",4.04%
same,inhibition,[16]; at 0.5 µM,-2.14% (inactive)
same,inhibition,"[16]; cisplatin combo, at 5 µM",20.5%
same,inhibition,[16]; [55],-35.7%
same,inhibition,[16]; [33],7.95%
same,inhibition,"[16]; single agent, at 5 µM",19.4%
same,inhibition,[17]; at 0.5 µM,0.16% (inactive)
same,inhibition,[17]; [30],-15%
same,inhibition,[17]; [31],5.66%
same,inhibition,"[17]; single agent, at 0.05 µM",-4.01%
same,inhibition,"[17]; single agent, at 5 µM",26.5%
Cc1cc(C#N)cc(C)c1Oc1nc(Nc2ccc(C#N)cc2)nc(N)c1Br,fold change,[1]; [18],0.85 (inactive)
same,fold change,[1]; [19],2.01
same,cell count,[1]; [20],3910
same,cell count,[1]; [21],4600
same,z-score,[2]; [22],0.252 (inactive)
same,z-score,[2]; [23],-0.21
same,inhibition,[3]; [24],-6.54% (inactive)
same,inhibition,[3]; [25],-10%
same,inhibition,[3]; [26],-30.6%
same,inhibition,[3]; [27],-26%
same,inhibition,[3]; [28],-19.3%
same,inhibition,[3]; [29],-60.9%
same,inhibition,"[4]; BGB combo, at 5 µM",-14.1%
same,inhibition,[4]; at 0.5 µM,-5.11% (inactive)
same,inhibition,"[4]; cisplatin combo, at 5 µM",-9.1%
same,inhibition,[4]; [30],-9.33%
same,inhibition,[4]; [31],0.249%
same,inhibition,"[4]; single agent, at 5 µM",-3.14%
same,inhibition,"[5]; BGB IC20 combo, at 0.005 µM",-6.67%
same,inhibition,"[5]; BGB IC40 combo, at 0.005 µM",-12.8%
same,inhibition,"[5]; BGB IC40 combo, at 0.05 µM",-9.57%
same,inhibition,[5]; at 0.5 µM,-33.3% (inactive)
same,inhibition,"[5]; cisplatin combo, at 0.05 µM",-12.6%
same,inhibition,"[5]; cisplatin combo, at 0.5 µM",-45.3%
same,inhibition,"[5]; cisplatin combo, at 5 µM",-4.46%
same,inhibition,[5]; [32],-18.9%
same,inhibition,[6]; at 0.5 µM,-14.8% (inactive)
same,inhibition,[6]; [27],-38.9%
same,inhibition,[6]; [33],-11.1%
same,inhibition,[6]; [34],-7.4%
same,inhibition,[7]; at 0.5 µM,-2.4% (inactive)
same,inhibition,[7]; [35],-12.9%
same,inhibition,[7]; [36],-34.8%
same,inhibition,[7]; [37],-9.12%
same,inhibition,[7]; [38],-37.6%
same,inhibition,"[7]; single agent, at 5 µM",-5.74%
same,inhibition,[8]; at 0.5 µM,-46.8% (inactive)
same,inhibition,[8]; [39],-26.7%
same,inhibition,[8]; [40],-48.1%
same,inhibition,[9]; at 0.5 µM,-1.6% (inactive)
same,inhibition,[9]; [41],6.5%
same,inhibition,[9]; [42],-1.27%
same,inhibition,[10]; at 0.5 µM,1.48% (inactive)
same,inhibition,[10]; [43],-24.8%
same,inhibition,[10]; [44],0.893%
same,inhibition,[11]; at 0.5 µM,-10.7% (inactive)
same,inhibition,[11]; [33],-24.9%
same,inhibition,[11]; [34],-73.7%
same,inhibition,[12]; at 0.5 µM,-26.8% (inactive)
same,inhibition,[12]; [45],-22.5%
same,inhibition,[12]; [46],-28.6%
same,inhibition,[12]; [47],-43.6%
same,inhibition,[12]; [48],-39.5%
same,inhibition,[13]; [49],11.2%
same,inhibition,[13]; at 0.5 µM,1.32% (inactive)
same,inhibition,[13]; [50],2.3%
same,inhibition,[14]; at 0.5 µM,3.72% (inactive)
same,inhibition,[14]; [51],14%
same,inhibition,[14]; [52],-7.51%
same,inhibition,[15]; at 0.5 µM,-18% (inactive)
same,inhibition,[15]; [53],-20.9%
same,inhibition,"[15]; cisplatin combination, at 5 µM",-30.7%
same,inhibition,[15]; [54],7.73%
same,inhibition,"[15]; single agent, at 5 µM",-20.3%
same,inhibition,[16]; at 0.5 µM,-32.5% (inactive)
same,inhibition,"[16]; cisplatin combo, at 5 µM",-24.1%
same,inhibition,[16]; [55],-39.7%
same,inhibition,[16]; [33],-23%
same,inhibition,"[16]; single agent, at 5 µM",-29.9%
same,inhibition,[17]; at 0.5 µM,0.47% (inactive)
same,inhibition,[17]; [30],4.81%
same,inhibition,[17]; [31],-4%
same,inhibition,"[17]; single agent, at 0.05 µM",-33.2%
same,inhibition,"[17]; single agent, at 5 µM",12%
